Experimental data reported in PubChem BioAssay (NCI).
Compounds without any hit were thinned out: in the full panel of roughly 79,000, 15% have a hit. Calls of active or inactive are those of the source. Rule as the data show it: active = growth inhibition above about 70%; inactive = the rest.

Key:
[1] = NCI Yeast Anticancer Drug Screen. Data for the rad52 strain (AID 147);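 also: 0% = growth of vehicle-treated control cultures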; details: S. cerevisiae rad52 mutant growth inhibition, active compounds read high
Summary of the method: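 Inhibition of yeast growth, referenced to vehicle controls, was the measured output for a strain with defective DNA damage repair.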

[2] = NCI Yeast Anticancer Drug Screen. Data for the wt1 strain (AID 149);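 also: 0% = growth of vehicle-treated wt1 cultures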; details: S. cerevisiae wt1 strain (SPY 50644) growth inhibition, active compounds read high
Summary of the method: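 wt1 strain grown with compound or vehicle; inhibition taken from the growth difference.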

[3] = NCI Yeast Anticancer Drug Screen. Data for the rad50EPP+ strain (AID 151);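 also: 0% = growth of vehicle-treated control cultures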; details: S. cerevisiae rad50 mutant strain, active compounds read high
Summary of the method: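 Genetically defined yeast (rad50EPP+, DNA damage repair alteration) is grown with compound, and inhibition of growth is expressed relative to vehicle-treated controls.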

[4] = NCI Yeast Anticancer Drug Screen. Data for the mgt1 strain (AID 153); details: S. cerevisiae mgt1 mutant growth inhibition, active compounds read high
Summary of the method: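 In the mgt1 strain, test compounds were added and growth inhibition was determined relative to vehicle-treated controls.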

[5] = NCI Yeast Anticancer Drug Screen. Data for the rad50 strain (AID 155);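 also: 0% = growth of vehicle-only cultures of the same strain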; details: S. cerevisiae rad50 strain growth inhibition, active compounds read high
Summary of the method: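 DNA repair mutant yeast, compound exposure, growth read-out; inhibition is taken relative to vehicle.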

[6] = NCI Yeast Anticancer Drug Screen. Data for the mec2-1 strain (AID 157); details: S. cerevisiae mec2-1 strain, active compounds read high
Summary of the method: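 Each compound was tested on mec2-1 yeast, a strain altered in DNA damage repair or cell cycle control. Growth inhibition is reported relative to vehicle.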

[7] = NCI Yeast Anticancer Drug Screen. Data for the rad14 strain (AID 159);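 also: 0% = growth of vehicle-treated control cultures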; details: S. cerevisiae rad14 strain growth inhibition, active compounds read high
Summary of the method: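 DNA repair-defective yeast, compound-exposed; % growth inhibition derived by comparison with vehicle-treated controls.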

[8] = NCI Yeast Anticancer Drug Screen. Data for the sgs1 mgt1 strain (AID 161);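 also: 0% = growth of cultures given vehicle only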; details: S. cerevisiae sgs1 mgt1 strain, active compounds read high
Summary of the method: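 Read-out: growth inhibition vs vehicle controls. Cells: mutant yeast strain deficient in DNA damage repair.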

[9] = NCI Yeast Anticancer Drug Screen. Data for the CLN2oe strain (AID 163);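 also: 0% = growth of vehicle-only control cultures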; details: S. cerevisiae CLN2oe strain, active compounds read high
Summary of the method: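 First, the altered yeast strain was treated with each compound; second, its growth was measured; finally, inhibition was derived by comparison with vehicle controls.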

[10] = NCI Yeast Anticancer Drug Screen. Data for the cln2 rad14 strain (AID 165);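 also: 0% = growth equal to vehicle treated cultures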; details: S. cerevisiae cln2 rad14 strain, active compounds read high
Summary of the method: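 Test compounds were added to cln2 rad14 yeast cultures; inhibition of growth was then determined by comparison with vehicle treatment.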

[11] = NCI Yeast Anticancer Drug Screen. Data for the bub3 strain (AID 167); details: S. cerevisiae bub3 mutant strain, active compounds read high
Summary of the method: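 In this screen, a yeast mutant lacking normal mitotic checkpoint function is challenged with compound. Relative growth versus vehicle gives the inhibition value.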

[12] = NCI Yeast Anticancer Drug Screen. Data for the wt2 strain (AID 169);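 also: 0% = growth of vehicle-treated yeast cultures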; details: S. cerevisiae wt2 strain growth inhibition, active compounds read high
Summary of the method: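 The panel's yeast strains carry defined changes in DNA repair or cell cycle genes. Each strain is grown with compound, and growth loss is scored relative to vehicle.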

[13] = NCI Yeast Anticancer Drug Screen. Data for the mlh1 strain (AID 171);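 also: 0% = growth of vehicle-treated control cultures of the same strain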; details: S. cerevisiae mlh1 strain growth inhibition, active compounds read high
Summary of the method: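 Inhibition values reflect reduced yeast growth in the presence of compound, referenced to vehicle controls, using a strain chosen for its alteration in DNA repair or cell cycle control.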

[14] = NCI Yeast Anticancer Drug Screen. Data for the sgs1 strain (AID 173);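 also: 0% = growth of vehicle-only control cultures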; details: S. cerevisiae sgs1 mutant, active compounds read high
Summary of the method: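 Vehicle-treated cultures served as reference for growth inhibition of a yeast strain altered in DNA damage repair or cell cycle control after compound exposure.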

[15] = NCI Yeast Anticancer Drug Screen. Data for the mlh1 rad18 strain (AID 175); details: S. cerevisiae mlh1 rad18 strain growth inhibition, active compounds read high
Summary of the method: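 Inhibition values reflect reduced growth of mutant yeast versus vehicle-treated controls following compound exposure; the mutations affect DNA damage repair.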

[16] = at 5.0 µM (retest, dose inferred, filed as 0.5)
[17] = at 50.0 µM (retest, dose inferred, filed as 5.0)

Measured: growth inhibition

CCOC(=O)C1=C(C(=O)OCC)C2(c3ccccc3)N(O1)c1ccccc1C2(C)C (stereo not drawn)
active: [1]; at 100.0 µM 71% | [4]; at 100.0 µM 78% | [6]; at 100.0 µM 74% | [8]; [16] 71% | [8]; [17] 71% | [8]; at 50.0 µM 79.8% | [9]; at 100.0 µM 79% | [11]; at 100.0 µM 77% | [12]; at 100.0 µM 75% | [13]; at 100.0 µM 80% | [14]; at 100.0 µM 81%
inactive: [1]; at 1.2 µM -3% | [1]; at 3.7 µM -2% | [1]; at 11.0 µM 0% | [1]; at 33.0 µM 3% | [2]; at 1.2 µM -2% | [2]; at 3.7 µM -5% | [2]; at 11.0 µM -4% | [2]; at 33.0 µM -1% | [2]; at 100.0 µM 54% | [3]; at 1.2 µM -6% | [3]; at 3.7 µM -7% | [3]; at 11.0 µM -5% | [3]; at 33.0 µM -6% | [3]; at 100.0 µM 15% | [4]; at 1.2 µM -1% | [4]; at 3.7 µM 0% | [4]; at 11.0 µM -1% | [4]; at 33.0 µM -3% | [5]; at 1.2 µM -1% | [5]; at 3.7 µM -2% | [5]; [16] 54% | [5]; at 11.0 µM -3% | [5]; at 33.0 µM -1% | [5]; [17] 54% | [5]; at 50.0 µM 63% | [5]; at 100.0 µM 67% | [6]; at 1.2 µM -3% | [6]; at 3.7 µM -3% | [6]; [16] 35% | [6]; at 11.0 µM -5% | [6]; at 33.0 µM -7% | [6]; [17] 35% | [6]; at 50.0 µM 27.5% | [7]; at 1.2 µM 0% | [7]; at 3.7 µM -4% | [7]; at 11.0 µM -3% | [7]; at 33.0 µM -8% | [7]; at 100.0 µM 62% | [9]; at 1.2 µM -4% | [9]; at 3.7 µM -2% | [9]; at 11.0 µM -4% | [9]; at 33.0 µM -5% | [10]; [16] 6% | [10]; [17] 6% | [10]; at 50.0 µM 43.3% | [11]; at 1.2 µM -6% | [11]; at 3.7 µM -5% | [11]; [16] 31% | [11]; at 11.0 µM 8% | [11]; at 33.0 µM 13% | [11]; [17] 31% | [11]; at 50.0 µM 44.4% | [12]; at 1.2 µM -2% | [12]; at 3.7 µM -3% | [12]; at 11.0 µM -2% | [12]; at 33.0 µM 0% | [13]; at 1.2 µM -3% | [13]; at 3.7 µM -6% | [13]; at 11.0 µM -5% | [13]; at 33.0 µM -3% | [14]; at 1.2 µM -5% | [14]; at 3.7 µM -5% | [14]; at 11.0 µM -6% | [14]; at 33.0 µM -2% | [15]; [16] 32% | [15]; [17] 32% | [15]; at 50.0 µM 15.4%
